Assay [1] in a line: rapamycin-like changes in RPL19A-GFP expression – cell-based, S. cerevisiae, multiplex flow cytometry, primary screen (AID 1862; in the data active = percent of DMSO control GFP below about 86%;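 note: lower values mimic rapamycin by blocking the RPL19A rise seen in DMSO cells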). Conditions: S. cerevisiae RPL19A-GFP strain, flow cytometry fluorescence, 3 h; at 10 µM; stronger effect = lower value. On the technique in general: Flow cytometry measures light scatter and fluorescence of single cells or particles in a stream.
Assay [2] is described as follows: TOR pathway GLN3 branch reporter MEP2-GFP changes – S. cerevisiae, multiplex flow cytometry, primary screen (AID 1867;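 active = GFP response, as percent of the DMSO control, above the screen-wide mean plus 3 SD, about 139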;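 note: median GFP channel fluorescence of barcode-gated MEP2-GFP cells measured by flow cytometry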). Conditions: S. cerevisiae MEP2-GFP strain, 3 h, at 10 µM, stronger effect = higher value.
Assay [3] is described as follows: TOR pathway RTG branch CIT2 reporter changes – S. cerevisiae, GFP fusion, multiplex flow cytometry, primary screen (AID 1870;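 active = percent response above a set limit, the screen-wide mean plus 3 SD, cut at about 130% in these data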;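 note: barcoded CIT2-GFP strain pooled with four other GFP strains with rapamycin as positive control; median GFP fluorescence per well over plate mean of DMSO wells so 100% = DMSO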). Conditions: S. cerevisiae CIT2-GFP expression, 3 h, at 10 µM, stronger effect = higher value.
The nature of assay [4]: TOR pathway LAP4-GFP level changes – S. cerevisiae, multiplex flow cytometry, primary screen (AID 1873;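 active = GFP signal, as percent of the solvent control, above the screen mean plus 3 SD, about 149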). Conditions: S. cerevisiae LAP4-GFP expression, 3 h, at 10 µM, stronger effect = higher value.
Assay [5] can be described thus: yeast AGP1-GFP level changes, GLN3 branch – cell-based, multiplex flow cytometry, S. cerevisiae, primary screen (AID 1887;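 active = GFP signal above the screen-wide mean plus 3 SD, that is over about 124.5% of the solvent control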;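 note: AGP1-GFP fusion strain of S. cerevisiae within a five-strain barcoded multiplex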). Conditions: 3 h, at 10 µM, stronger effect = higher value.
Assay [6] in a line: reduced mouse 2C T cell binding to pMHC/ICAM-1 vesicles – MLPCN validation set, flow cytometry, LFA-1/ICAM-1 modulator project, pilot screen (AID 2523;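 active = response below a set limit, under 55% cells CD8-positive and vesicle-bound, and CD8 cells' 90th-percentile brightness under 279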;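 for vesicle binding response: mean PE anti-B7-1 fluorescence of CD8+ cells relative to row control; 100% = QL9-loaded vesicles with DMSO vehicle in the same plate row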). The note with it: 2C mouse CD8+ T cells, at 7 µM, stronger effect = lower value; double positive events: measured here: CD8+/vesicle+ event percentage.
For assay [7], the target named is Integrin beta-1 (Homo sapiens) + Integrin alpha-4 (Homo sapiens) (UniProt P13612+P05556). Nature of the assay: alpha4beta1 integrin LIBS antibody binding reduction – U937 cells, HUTS-21 mAb, flow cytometry, validation set, VLA-4 allosteric modulator project, pilot screen (AID 2674;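 active = inhibition above 50%, about 3 SD of the validation set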;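 note: antibody binding induced by the VLA-4 ligand LDV present at three times its Kd; 0% = LDV ligand with antibody and no compound and 100% = antibody without LDV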). Conditions: HUTS-21 LIBS mAb binding, at 6.7 µM, stronger effect = higher value.
Assay [8] can be described thus: calorie-restriction mimetic ROS inhibitors, yeast – validation compound set, pilot screen (AID 2706;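 active = superoxide response below 65% of plate, a cut near 3 SD across the whole screen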;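 note: yeast exposed to compound for one week at 30 degrees C before staining; 100% = mean of all compound wells on the same plate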). Conditions: S. cerevisiae aging, superoxide DHE fluorescence; at 10 µM; stronger effect = lower value.
Assay [9] addresses Beta-adrenergic receptor kinase 1 (Homo sapiens) (UniProt P25098). Description: GRK2 binders displacing RNA aptamer, biochemical, validation, human GRK2, bead flow cytometry (AID 488806;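 active = aptamer binding inhibition above 30%, about 3 SD of noise from non-fluorescent compounds; inactive = inhibition at or below 30%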). Conditions: bead-bound GRK2, FAM-aptamer displacement, at 10 µM, stronger effect = higher value.
Assay [10] concerns the target Beta-2 adrenergic receptor (Homo sapiens) (UniProt P07550). Nature of the assay: agonist-induced loss of surface beta2AR – cell-based, FAP fluorogen, flow cytometry, validation set, pilot screen (AID 504459;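 active = percent response above 42, roughly 3 SD of non-fluorescent test compounds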;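 note: agonist-driven loss of surface beta2AR via internalization measured by FAP dye flow cytometry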). Conditions: Am2.2-beta2AR cells, at 10 µM, stronger effect = higher value.
The target in assay [11] is AP-2 complex subunit beta (Homo sapiens) (UniProt P63010). Description: beta-arrestin/AP2 interaction blockers – biochemical, validation set, GST-AP2 beads, flow cytometry, pilot screen (AID 504541;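 active = inhibition above 54%, about 3 SD of non-fluorescent compounds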;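 note: AP2 carries R879A mutation and is captured from E. coli lysate; bead-bound FITC arrestin peptide fluorescence measuring arrestin peptide binding to AP2; 0% = DMSO wells and 100% = excess unlabeled arrestin peptide control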). Conditions: FITC arrestin peptide, at 10 µM, stronger effect = higher value.
The nature of assay [12]: cytosolic pH regulators acting via V-ATPase – S. cerevisiae, pHLuorin, HTS validation (AID 504600; in the data active = response above about 15%;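 note: plate controls were DMSO for no effect and reference compound for full effect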). Conditions: V-ATPase proton transport, at 10 µM, stronger effect = higher value.
For assay [13], the system named is anti-desmoglein-3 scFv antibody binding to human DSG3. Description: blockers of pathogenic pemphigus antibody–desmoglein-3 binding – biochemical, validation compound set, bead-based, flow cytometry, pilot screen (AID 588368;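 active = binding below the plate cutoff, the plate median minus 3 SD, with a reading above zero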;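 note: signal is the median channel fluorescence of bead-bound GFP antibody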). Conditions: Protein G beads, DSG3-Fc, scFv-GFP binding, at 10 µM, stronger effect = lower value.
Assay [14] concerns Botulinum neurotoxin type F light chain protease (Clostridium botulinum). Description: Clostridium botulinum type F light chain protease inhibitors, microsphere substrate cleavage, validation (AID 588459). The note with it: multiplex microsphere protease substrate cleavage assay, flow cytometry; at 10 µM; stronger effect = higher value.
The target of assay [15] is Botulinum neurotoxin type A (Clostridium botulinum) (UniProt P0DPI0). Description: BoNT/A light chain protease inhibitors, biochemical, multiplex microsphere flow cytometry, validation set (AID 588460). The note with it: at 10 µM, stronger effect = higher value.
The target of assay [16] is Lethal factor (Bacillus anthracis) (UniProt P15917). Nature of the assay: Bacillus anthracis lethal factor inhibition, microsphere flow cytometry protease assay, validation at 10 µM (AID 588461). The note with it: multiplex microsphere protease cleavage assay, stronger effect = higher value.
Assay [17] is described as follows: Nile Red efflux blockade in pump-expressing yeast – validation compound set, multiplex, phenotypic, pilot screen (AID 588506;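 active = efflux inhibition above 0.42, the validation set average plus 4 SD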;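 note: Nile Red retained in cells so higher fluorescence means more efflux inhibition; 0 = negative control wells and 1 = enniatin B 25 µM full block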). The note with it: S. cerevisiae pump-expressing triplex, Nile Red efflux flow cytometry; at 10 µM; stronger effect = higher value.
In assay [18] the target is ATP-binding cassette sub-family B member 6 (Homo sapiens) (UniProt Q9NP58). Nature of the assay: blockers of ABCB6-driven porphyrin uptake – K562-ABCB6 cells, flow cytometry, validation set, pilot screen (AID 588550;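 active = inhibition above the screen-wide mean plus 3 SD, about 51%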;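 note: 0% = DMSO wells and 100% = benzethonium chloride 70 µM positive control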). The note with it: K562-ABCB6 porphyrin accumulation, 1 h, at 10 µM, stronger effect = higher value.
Assay [19] can be described thus: AML differentiation inducers, ER-HoxA9 marrow cells – cell-based, GFP/MAC1 double positive, flow cytometry, validation set, primary screen (AID 588685;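 active = differentiation response of at least 50%, scaled between solvent and reference control, from cells with both markers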;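 note: compound exposure lasts four days before antibody staining and flow analysis; 0% = DMSO wells and 100% = 5 µM fulvestrant positive control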). Conditions: stronger effect = higher value.

A word on the inhibition: it is the drop in the measured response relative to a control, in per cent.

SMILES strings stand for the structures. Records with an inconclusive call do not appear. Active and inactive are the calls of the source. Unless noted, the rule behind the calls is not given here.

Chain of Integrin beta-1 (Homo sapiens) + Integrin alpha-4 (Homo sapiens) (P05556 whole entry, looked up): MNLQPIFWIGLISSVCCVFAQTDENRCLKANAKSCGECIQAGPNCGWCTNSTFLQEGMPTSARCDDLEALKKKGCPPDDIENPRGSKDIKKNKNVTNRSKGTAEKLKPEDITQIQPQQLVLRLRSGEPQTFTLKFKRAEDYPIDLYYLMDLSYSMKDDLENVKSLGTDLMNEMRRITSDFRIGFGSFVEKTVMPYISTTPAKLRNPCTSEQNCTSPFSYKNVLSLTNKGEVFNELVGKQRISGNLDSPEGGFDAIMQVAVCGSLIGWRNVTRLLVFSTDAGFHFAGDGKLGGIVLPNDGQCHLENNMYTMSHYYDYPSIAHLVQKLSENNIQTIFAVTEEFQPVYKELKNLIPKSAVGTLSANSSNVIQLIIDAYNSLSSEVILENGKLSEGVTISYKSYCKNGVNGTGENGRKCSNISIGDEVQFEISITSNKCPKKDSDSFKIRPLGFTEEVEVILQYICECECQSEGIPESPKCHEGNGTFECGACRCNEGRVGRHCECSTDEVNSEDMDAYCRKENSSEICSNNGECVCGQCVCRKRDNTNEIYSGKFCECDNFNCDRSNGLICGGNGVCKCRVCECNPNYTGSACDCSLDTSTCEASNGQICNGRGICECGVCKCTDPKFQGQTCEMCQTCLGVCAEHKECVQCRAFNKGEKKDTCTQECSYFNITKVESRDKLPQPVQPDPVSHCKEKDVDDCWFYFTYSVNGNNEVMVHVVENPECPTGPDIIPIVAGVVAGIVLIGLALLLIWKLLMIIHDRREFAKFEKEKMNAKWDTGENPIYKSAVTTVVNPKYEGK
Chain of Integrin beta-1 (Homo sapiens) + Integrin alpha-4 (Homo sapiens) (P13612 whole entry, looked up): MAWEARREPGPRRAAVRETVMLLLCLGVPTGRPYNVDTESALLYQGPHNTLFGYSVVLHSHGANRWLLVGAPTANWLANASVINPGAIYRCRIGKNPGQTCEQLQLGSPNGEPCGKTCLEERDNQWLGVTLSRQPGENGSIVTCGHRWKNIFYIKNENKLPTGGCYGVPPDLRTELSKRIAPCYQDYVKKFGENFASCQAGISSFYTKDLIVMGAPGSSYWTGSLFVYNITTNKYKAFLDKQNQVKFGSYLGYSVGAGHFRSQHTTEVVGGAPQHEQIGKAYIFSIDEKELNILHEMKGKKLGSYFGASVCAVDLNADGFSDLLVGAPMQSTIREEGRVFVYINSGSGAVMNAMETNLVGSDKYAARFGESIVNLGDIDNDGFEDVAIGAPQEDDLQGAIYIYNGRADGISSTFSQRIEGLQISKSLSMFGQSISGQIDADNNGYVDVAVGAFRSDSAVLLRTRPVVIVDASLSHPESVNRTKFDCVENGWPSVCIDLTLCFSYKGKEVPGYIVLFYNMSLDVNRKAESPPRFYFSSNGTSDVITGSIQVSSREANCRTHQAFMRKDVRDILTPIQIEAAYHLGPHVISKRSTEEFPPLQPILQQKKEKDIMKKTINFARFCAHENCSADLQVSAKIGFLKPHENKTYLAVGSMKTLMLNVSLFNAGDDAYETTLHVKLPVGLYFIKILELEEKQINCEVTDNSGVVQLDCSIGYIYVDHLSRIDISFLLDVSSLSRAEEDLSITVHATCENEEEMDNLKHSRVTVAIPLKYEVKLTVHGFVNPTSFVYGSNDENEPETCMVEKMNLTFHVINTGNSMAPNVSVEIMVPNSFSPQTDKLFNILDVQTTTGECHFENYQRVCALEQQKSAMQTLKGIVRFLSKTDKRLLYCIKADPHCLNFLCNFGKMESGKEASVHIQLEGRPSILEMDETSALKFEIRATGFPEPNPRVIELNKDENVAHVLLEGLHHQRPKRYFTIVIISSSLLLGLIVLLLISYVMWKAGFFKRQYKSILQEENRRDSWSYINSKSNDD
Chain of AP-2 complex subunit beta (Homo sapiens) (P63010 whole entry, looked up, one chain of several): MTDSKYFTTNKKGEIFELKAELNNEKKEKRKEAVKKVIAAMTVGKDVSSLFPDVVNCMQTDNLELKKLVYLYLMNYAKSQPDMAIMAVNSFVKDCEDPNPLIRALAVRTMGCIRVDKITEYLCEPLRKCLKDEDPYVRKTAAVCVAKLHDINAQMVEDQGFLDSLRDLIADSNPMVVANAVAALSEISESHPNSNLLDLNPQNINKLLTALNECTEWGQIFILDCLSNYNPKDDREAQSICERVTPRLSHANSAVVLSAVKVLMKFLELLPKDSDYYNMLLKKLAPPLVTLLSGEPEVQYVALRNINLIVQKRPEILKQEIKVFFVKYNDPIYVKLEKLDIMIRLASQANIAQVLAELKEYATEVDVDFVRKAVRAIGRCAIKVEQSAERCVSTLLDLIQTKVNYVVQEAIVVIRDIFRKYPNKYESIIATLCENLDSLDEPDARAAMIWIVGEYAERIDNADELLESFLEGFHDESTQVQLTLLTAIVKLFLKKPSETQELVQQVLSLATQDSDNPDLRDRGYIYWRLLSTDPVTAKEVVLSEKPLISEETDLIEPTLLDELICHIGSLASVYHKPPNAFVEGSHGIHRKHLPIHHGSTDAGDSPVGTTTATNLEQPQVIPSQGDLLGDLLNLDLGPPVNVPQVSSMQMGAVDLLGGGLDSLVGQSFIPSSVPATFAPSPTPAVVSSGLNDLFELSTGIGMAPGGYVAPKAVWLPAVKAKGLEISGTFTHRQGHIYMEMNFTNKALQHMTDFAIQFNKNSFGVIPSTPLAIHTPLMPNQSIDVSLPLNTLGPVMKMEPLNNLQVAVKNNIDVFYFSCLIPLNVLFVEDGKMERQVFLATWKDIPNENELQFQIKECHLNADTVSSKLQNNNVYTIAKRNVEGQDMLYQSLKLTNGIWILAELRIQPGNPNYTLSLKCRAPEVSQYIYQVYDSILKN
Chain of Beta-2 adrenergic receptor (Homo sapiens) (P07550 whole entry, looked up): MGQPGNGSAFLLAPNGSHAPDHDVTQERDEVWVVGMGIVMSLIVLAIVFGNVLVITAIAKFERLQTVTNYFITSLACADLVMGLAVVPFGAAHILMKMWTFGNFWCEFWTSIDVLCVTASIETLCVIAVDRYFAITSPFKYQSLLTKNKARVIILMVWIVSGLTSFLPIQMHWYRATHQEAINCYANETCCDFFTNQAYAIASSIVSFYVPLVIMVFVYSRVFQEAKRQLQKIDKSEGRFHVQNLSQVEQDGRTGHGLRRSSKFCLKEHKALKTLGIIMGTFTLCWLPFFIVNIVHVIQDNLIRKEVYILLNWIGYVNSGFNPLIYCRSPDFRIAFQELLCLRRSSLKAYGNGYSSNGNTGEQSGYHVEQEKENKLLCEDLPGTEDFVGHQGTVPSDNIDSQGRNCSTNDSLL
Chain of ATP-binding cassette sub-family B member 6 (Homo sapiens) (Q9NP58 whole entry, looked up): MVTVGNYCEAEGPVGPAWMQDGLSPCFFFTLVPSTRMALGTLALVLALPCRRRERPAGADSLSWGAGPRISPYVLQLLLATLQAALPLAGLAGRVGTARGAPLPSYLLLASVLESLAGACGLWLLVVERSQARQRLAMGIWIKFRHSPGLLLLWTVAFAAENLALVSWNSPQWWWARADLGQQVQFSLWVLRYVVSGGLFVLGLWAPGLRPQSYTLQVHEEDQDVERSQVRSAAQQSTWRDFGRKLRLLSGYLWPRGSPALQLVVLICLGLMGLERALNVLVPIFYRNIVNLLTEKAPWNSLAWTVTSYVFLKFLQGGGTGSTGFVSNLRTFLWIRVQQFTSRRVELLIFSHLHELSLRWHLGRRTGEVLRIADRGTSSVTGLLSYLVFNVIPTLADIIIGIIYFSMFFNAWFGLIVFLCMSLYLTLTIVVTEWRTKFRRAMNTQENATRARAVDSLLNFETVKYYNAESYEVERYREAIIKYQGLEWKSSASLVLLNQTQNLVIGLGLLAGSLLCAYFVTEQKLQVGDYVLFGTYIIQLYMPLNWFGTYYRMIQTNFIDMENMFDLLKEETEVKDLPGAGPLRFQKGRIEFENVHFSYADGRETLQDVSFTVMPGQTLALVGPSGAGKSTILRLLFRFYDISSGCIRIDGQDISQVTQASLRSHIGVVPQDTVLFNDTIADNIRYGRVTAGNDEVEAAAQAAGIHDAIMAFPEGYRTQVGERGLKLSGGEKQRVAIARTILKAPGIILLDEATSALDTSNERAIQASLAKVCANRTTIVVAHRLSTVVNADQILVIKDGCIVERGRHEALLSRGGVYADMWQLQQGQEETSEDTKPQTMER
Chain of Lethal factor (Bacillus anthracis) (P15917 whole entry, looked up): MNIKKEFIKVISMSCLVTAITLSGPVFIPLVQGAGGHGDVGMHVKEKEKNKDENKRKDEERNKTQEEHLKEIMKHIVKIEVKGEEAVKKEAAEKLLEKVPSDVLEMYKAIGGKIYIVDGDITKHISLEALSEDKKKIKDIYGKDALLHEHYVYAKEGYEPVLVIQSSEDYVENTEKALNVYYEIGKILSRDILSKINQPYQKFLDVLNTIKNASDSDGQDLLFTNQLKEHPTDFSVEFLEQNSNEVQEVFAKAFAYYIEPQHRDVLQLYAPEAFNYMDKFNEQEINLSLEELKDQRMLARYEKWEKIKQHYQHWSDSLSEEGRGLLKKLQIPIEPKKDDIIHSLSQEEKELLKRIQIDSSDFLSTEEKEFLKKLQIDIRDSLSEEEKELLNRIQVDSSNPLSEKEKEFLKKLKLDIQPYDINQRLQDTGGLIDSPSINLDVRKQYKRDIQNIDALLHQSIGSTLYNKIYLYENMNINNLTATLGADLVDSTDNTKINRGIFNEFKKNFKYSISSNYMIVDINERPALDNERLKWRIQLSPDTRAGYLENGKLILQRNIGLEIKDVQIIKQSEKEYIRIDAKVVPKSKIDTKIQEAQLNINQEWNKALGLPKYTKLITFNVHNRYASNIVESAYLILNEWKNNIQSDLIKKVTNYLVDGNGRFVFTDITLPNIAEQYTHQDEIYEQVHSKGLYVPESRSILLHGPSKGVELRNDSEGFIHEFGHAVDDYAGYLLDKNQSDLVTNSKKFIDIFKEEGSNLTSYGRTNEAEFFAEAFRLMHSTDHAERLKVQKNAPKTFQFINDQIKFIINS

`CC(C)CC12CN3CCN(CC(C3)C1O)C2` (stereo not given): the percent of DMSO control GFP in [1] is 89.8% (inactive). Also, the GFP response vs DMSO in assay [2] is 116% (inactive); in assay [4], 89.7% (inactive). The percent response of DMSO control in assay [3] was 111% (inactive). Also, the GFP response, % of DMSO in assay [5] is 105% (inactive). The double positive events in assay [6] stood at 65.4%. In addition, the vesicle binding response in assay [6] is 153% (inactive). Moreover, the inhibition in assay [7] is -2.27% (inactive); in [11], -0.1% (inactive); in [14], 3.6% (inactive); in assay [15], -0.7% (inactive); in [16], -4.5% (inactive); in assay [18], 13% (inactive). In assay [8], the superoxide response (% of plate) was 91.5% (inactive). Also, the aptamer binding inhibition in assay [9] is -7% (inactive). For the same compound, the results for the response in [10] and in assay [12] were 4.34% (inactive) and -1.9% (inactive), respectively. In assay [13], the binding (% of control) was 110% (inactive). Further, in assay [17], the efflux inhibition (fraction of control) is -0.28 (inactive). For the same compound, the differentiation response in assay [19] was 10.6% (inactive).
With `C[N+]1(C)CCOC(O)(c2ccc(-c3ccc(C4(O)C[N+](C)(C)CCO4)cc3)cc2)C1` (stereo not given), the percent of DMSO control GFP in assay [1] is 94.6% (inactive). The figures for the GFP response vs DMSO in assay [2] and in assay [4] were 126% (inactive) and 76.5% (inactive), respectively. Moreover, in [3], the percent response of DMSO control is 101% (inactive). For the same compound, the GFP response, % of DMSO in assay [5] is 88% (inactive). This compound also had a double positive events in [6] of 64.9%. For the same compound, in assay [6], the vesicle binding response is 192% (inactive). Besides, the inhibition in assay [7] was 9.37% (inactive); in assay [11], 1.77% (inactive); in assay [14] it was 1.7% (inactive); in [15], 0.1% (inactive); in [16], 0.5% (inactive); in [18], 15% (inactive). For the same compound, in [8], the superoxide response (% of plate) was 113% (inactive). Further, in assay [9], the aptamer binding inhibition is -3% (inactive). Besides, the values for the response in [10] and in [12] were -10.1% (inactive) and 2.1% (inactive), respectively. The binding (% of control) in assay [13] is 101% (inactive). The efflux inhibition (fraction of control) in assay [17] is 0.19 (inactive). In [19], the differentiation response was 2.46% (inactive).
With `CC[C@]12C=CCN3CCC4(c5cc(Br)c(OC)cc5N(C)C4[C@@](O)(C(=O)OC)[C@@H]1OC(C)=O)C32` (stereo not given in full), the percent of DMSO control GFP in [1] was 88.9% (inactive). Also, the GFP response vs DMSO in assay [2] was 130% (inactive); in assay [4], 84.2% (inactive). For the same compound, in [3], the percent response of DMSO control is 96.6% (inactive). Besides, in assay [5], the GFP response, % of DMSO is 90.5% (inactive). Further, in assay [6], the double positive events turned out to be 48.2%. For the same compound, the vesicle binding response in assay [6] is 18.6% (active). The inhibition was 29.7% (inactive) in assay [7]; -7.24% (inactive) in [11]; 2.5% (inactive) in [14]; 1.6% (inactive) in assay [15]; -5.6% (inactive) in assay [16]; 10% (inactive) in assay [18]. The superoxide response (% of plate) in assay [8] was 95.7% (inactive). Besides, the aptamer binding inhibition in assay [9] was 5% (inactive). Moreover, the response was -10.3% (inactive) in assay [10] and 5.2% (inactive) in [12]. Besides, the binding (% of control) in assay [13] is 109% (inactive). In addition, the efflux inhibition (fraction of control) in assay [17] is 0.23 (inactive). Besides, in [19], the differentiation response was 0% (inactive).

(Values after PubChem BioAssay.)
